Measured values published in PubChem BioAssay (Tox21).
Where “and” joins values, the source holds several entries; their conditions need not be identical. Identical values can stand only once. Records with an inconclusive call do not appear. A call without a number means that no potency is given here. Where a structure was tested more than once in an assay, its records may differ in their call. Calls of active or inactive are those of the source. Calls follow the shape of the dose curve; as a rule, active = well fitted curve in the direction sought with a large enough effect in the repeat runs; inconclusive = weak or mixed curves; inactive = no such curve, though single readings can be large; an effect the other way counts as inactive or inconclusive.

Key:
[1] = A CellTox Green Cytotoxicity Assay to monitor cytotoxicity in HEK293 cells - 40 hour (AID 1224871); also: nearly all actives have a fitted effect of over 45% in size; also: potency is read from the fitted curve at half-maximal effect
Method in brief: (§1)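 Each value comes from one timepoint of a single continuous run in which HEK293 cells with CellTox Green were exposed to compound for up to 40 h at 37 C, dye fluorescence rising with cell death.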

[2] = qHTS RealTime-Glo MT Cell Viability Assay in HEK293 cells - 16 hour (AID 1224872); also: nearly all actives have a fitted effect of over 50% in size; also: potency is read from the fitted curve at half-maximal effect
Method in brief: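 Cells + reagent dispensed (600 cells/well, HEK293) → 5 h at 37 C/5% CO2 → 23 nL compound in DMSO pinned → 40 h at 37 C → luminescence read at 0, 8, 16, 24, 32, 40 h.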

[3] = qHTS RealTime-Glo MT Cell Viability Assay in HepG2 cells - 8 hour (AID 1224873); also: nearly all actives have a fitted effect of over 55% in size; also: potency is read from the fitted curve at half-maximal effect
Method in brief: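 HepG2 cells (600/well) mixed with RealTime-Glo MT reagent, settled 5 h at 37 C/5% CO2 before compound addition. Nonlytic NanoLuc luminescence from viable-cell prosubstrate reduction read repeatedly during 40 h treatment at 37 C.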

[4] = qHTS RealTime-Glo MT Cell Viability Assay in HEK293 cells - 40 hour (AID 1224874); settings: RealTime-Glo luminescence; max response: stronger effect = lower value; also: nearly all actives have a fitted effect of over 50% in size; also: potency is read from the fitted curve at half-maximal effect
Method in brief: (§2)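 qHTS format; HEK293 cells with NanoLuc/prosubstrate reagent, 37 C/5% CO2 for 5 h pre-dosing; compounds 23 nL in DMSO; luminescence at each time point reflects viable cells.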

[5] = A CellTox Green Cytotoxicity Assay to monitor cytotoxicity in HepG2 cells - 16 hour (AID 1224876); also: nearly all actives have a fitted effect of over 45% in size; also: potency is read from the fitted curve at half-maximal effect
Method in brief: (§3)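 Continuous culture of HepG2 cells with a membrane-impermeant DNA dye; rising fluorescence marks dead cells. Compound exposure lasted up to 40 h at 37 C, with reads every 8 h from 0 h.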

[6] = A CellTox Green Cytotoxicity Assay to monitor cytotoxicity in HepG2 cells - 24 hour (AID 1224878); also: nearly all actives have a fitted effect of over 45% in size; also: potency is read from the fitted curve at half-maximal effect
Method in brief: as §3

[7] = A CellTox Green Cytotoxicity Assay to monitor cytotoxicity in HepG2 cells - 40 hour (AID 1224879); also: nearly all actives have a fitted effect of over 40% in size; also: potency is read from the fitted curve at half-maximal effect
Method in brief: as §3

[8] = qHTS RealTime-Glo MT Cell Viability Assay in HEK293 cells - 0 hour (AID 1224880); also: top concentration of the series differs between compounds; nearly all actives have a fitted effect of over 45% in size
Method in brief: as §2

[9] = qHTS RealTime-Glo MT Cell Viability Assay in HepG2 cells - 32 hour (AID 1224877); also: nearly all actives have a fitted effect of over 55% in size; also: potency is read from the fitted curve at half-maximal effect
Method in brief: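 Real-time, nonlytic viability: 600 HepG2 cells/well mixed with NanoLuc enzyme plus prosubstrate; 5 h settle, compound (DMSO) added by pintool; luminescence monitored over 40 h at 37 C.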

[10] = A CellTox Green Cytotoxicity Assay to monitor cytotoxicity in HEK293 cells - 24 hour (AID 1224875); also: nearly all actives have a fitted effect of over 45% in size; also: potency is read from the fitted curve at half-maximal effect
Method in brief: as §1

Row | Structure (SMILES) | Potency [1] | Potency [2] | Potency [3] | max response [4] | Potency [5] | Potency [6] | Potency [7] | Potency [8] | Potency [9] | Potency [10] | Potency [4]
1 | [O]=[Cr][O][Cr]=[O] | inactive | inactive | inactive | 17.9% (inactive) | inactive | inactive | inactive | inactive | – | – | –
2 | Cc1cccc(Cc2cnc[nH]2)c1C | inactive | inactive | inactive | -0.68% (inactive) | – | – | – | inactive | inactive | – | –
3 | Cc1ccc(C)c2ccccc12 | 38.9 µM (active) | inactive | inactive | -14.8% (inactive) | inactive | inactive | inactive | inactive | inactive | – | –
4 | Brc1cccc(-c2ccccc2)c1 | 39.2 µM (active) | inactive | inactive | -11.2% (inactive) | inactive | inactive | inactive | inactive | inactive | – | –
5 | COC(=O)C(C)N(C(=O)c1ccco1)c1c(C)cccc1C (centres undefined) | inactive | inactive | inactive | -12.7% (inactive) | – | – | – | inactive | inactive | inactive | –
6 | CSC1=N[C@@](C)(c2ccccc2)C(=O)N1Nc1ccccc1 | inactive | inactive | inactive | – | inactive | inactive | inactive | – | inactive | inactive | –
7 | CC#C[C@]1(O)CC[C@H]2[C@@H]3C[C@H](C)C4=CC(=O)CC[C@]4(C)[C@H]3CC[C@@]21C | inactive | inactive | inactive | – | inactive | inactive | – | – | inactive | inactive | –
8 | Cc1c([N+](=O)[O-])c(C)c([N+](=O)[O-])c(C(C)(C)C)c1[N+](=O)[O-] | inactive | inactive | inactive | -20% (inactive) | – | inactive | inactive | inactive | inactive | inactive | –
9 | COP(=S)(NC(C)C)Oc1ccc(C)cc1[N+](=O)[O-] (centres undefined) | inactive | inactive | inactive | -12.5% (inactive) | inactive | inactive | inactive | inactive | inactive | – | –
10 | CCCC[N+]1(C)CCCC1 (tested in a mixture with another compound) | inactive | inactive | inactive | 8.56% (inactive) | inactive | inactive | inactive | inactive | inactive | – | –
11 | CCC(C)Br (centres undefined) | inactive | inactive | inactive | – | inactive | inactive | inactive | inactive | inactive | inactive | –
12 | Nc1c(Cl)c(Cl)c(Cl)c(Cl)c1Cl | inactive | inactive | inactive | -2.22% (inactive) | – | – | – | inactive | inactive | inactive | –
13 | C[C@]12C/C(=C/O)C(=O)C[C@@H]1CC[C@@H]1[C@@H]2CC[C@@]2(C)[C@H]1CC[C@]2(C)O | 49.4 µM (active) and inactive | inactive | inactive | -17.5% (inactive) | – | inactive | – | inactive | inactive | – | –
14 | CCCCCCCCCCCCCCn1cc[n+](C)c1 | 39 µM (active) and 38.5 µM (active) and inactive | 55 µM (active) and 24.3 µM (active) | 49.1 µM (active) and inactive | – | 34.7 µM (active) and 43.2 µM (active) and inactive | 24.6 µM (active) and 38.5 µM (active) and inactive | 19.5 µM (active) and 21.6 µM (active) and inactive | inactive | 21.9 µM (active) and 38.5 µM (active) and inactive | – | 2.76 µM (active) and 1.93 µM (active)
15 | CCCN | inactive | inactive | inactive | -0.242% (inactive) | inactive | inactive | inactive | inactive | inactive | – | –
16 | N#CCCl | inactive | inactive | inactive | – | inactive | inactive | inactive | inactive | inactive | inactive | –
17 | COc1ccc(Cc2nccc3cc(OC)c(OC)cc23)cc1OC | inactive | 4.77 µM (active) | 10.7 µM (active) | – | – | inactive | – | – | – | – | 5.35 µM (active)
18 | CC(=O)[O-].CC(=O)[O-].[Co+2] | inactive | inactive | inactive | – | inactive | inactive | inactive | inactive | inactive | inactive | –
19 | Clc1ccc(C(c2ccc(Cl)cc2)C(Cl)Cl)cc1 | 55.8 µM (active) and 49 µM (active) | 44.4 µM (active) and 43.6 µM (active) | inactive | – | inactive | inactive | inactive | inactive | inactive | – | 49.8 µM (active) and 43.6 µM (active)

Row | Structure (SMILES) | Potency [1] | Potency [2] | Potency [3] | max response [4] | Potency [5] | Potency [6] | Potency [7] | Potency [8] | Potency [9] | Potency [10] | Potency [4]
20 | O.O.O.O.O.O.O=S(=O)([O-])[O-].[Ni+2] | inactive | inactive | inactive | -26.5% (inactive) | inactive | inactive | inactive | inactive | inactive | – | –
21 | CC(=O)[O][Sn]([c]1ccccc1)([c]1ccccc1)[c]1ccccc1 | 0.219 µM (active) | 0.049 µM (active) | 11 µM (active) | – | – | – | – | inactive | – | 0.245 µM (active) | 0.0347 µM (active)
22 | CC(O)C(=O)[O][Hg][c]1ccccc1 (centres undefined) | 0.977 µM (active) | 1.1 µM (active) | 2.19 µM (active) | – | – | 2.45 µM (active) | 1.95 µM (active) | inactive | – | 21.9 µM (active) | 0.977 µM (active)
23 | O=Cc1ccccc1 | inactive | inactive | inactive | 19.9% (inactive) | inactive | inactive | inactive | inactive | inactive | – | –
24 | [Cl-].[Cl-].[Sn+2] | inactive | inactive | inactive | – | inactive | inactive | inactive | inactive | inactive | inactive | –
25 | O=[N+]([O-])c1ccc(CCl)cc1 | inactive | inactive | inactive | – | inactive | inactive | inactive | inactive | inactive | inactive | –
26 | CN(C)CCc1c[nH]c2ccccc12 | inactive | inactive | inactive | -4.01% (inactive) | inactive | inactive | inactive | inactive | inactive | – | –
27 | C#CC1(O)CCCCC1 | inactive | inactive | inactive | 19.4% (inactive) | – | – | – | inactive | inactive | inactive | –
28 | c1csc(-c2ccc(-c3cccs3)s2)c1 | inactive | inactive | inactive | -2.2% (inactive) | inactive | inactive | inactive | inactive | – | – | –
29 | O=C1C2(Cl)C3(Cl)C4(Cl)C(Cl)(Cl)C5(Cl)C3(Cl)C1(Cl)C5(Cl)C24Cl (centres undefined) | 42.9 µM (active) and 52.6 µM (active) | 21.5 µM (active) and 41.8 µM (active) | 42.9 µM (active) and 46.9 µM (active) | – | 24.1 µM (active) and 41.8 µM (active) | 48.2 µM (active) and 41.8 µM (active) | 21.5 µM (active) and 37.3 µM (active) | inactive | 48.2 µM (active) and 46.9 µM (active) | 38.3 µM (active) and 52.6 µM (active) | –
30 | CCCCCON=O | inactive | inactive | inactive | 1.89% (inactive) | inactive | inactive | inactive | inactive | inactive | – | –
31 | CCN(CC)C(=S)S | 17.5 µM (active) and 4.34 µM (active) and 9.77 µM (active) | inactive | inactive | – | inactive | inactive and 7.72 µM (active) and 21.9 µM (active) | 17.5 µM (active) and 6.13 µM (active) and 19.5 µM (active) | inactive | inactive and 21.9 µM (active) | – | 24.8 µM (active) and 4.34 µM (active) and 11 µM (active)
32 | CC(C)C(Br)C(=O)NC(N)=O (centres undefined) | inactive | inactive | inactive | – | inactive | inactive | inactive | inactive | inactive | inactive | –
33 | S=C=NCCc1ccccc1 | 43.7 µM (active) | 43.7 µM (active) | inactive | – | – | – | – | inactive | – | – | 49.1 µM (active)
34 | COC(=O)/C=C(\C)OP(=O)(OC)OC | inactive | inactive | inactive | – | inactive | inactive | inactive | inactive | inactive | inactive | –
35 | COCCC#N | inactive | inactive | inactive | – | inactive | inactive | inactive | inactive | inactive | – | –
36 | O=[N+]([O-])c1cc(C(F)(F)F)c(Cl)c([N+](=O)[O-])c1Nc1ncc(C(F)(F)F)cc1Cl | 24.5 µM (active) | 2.75 µM (active) | – | – | 43.6 µM (active) | 12.3 µM (active) | 3.89 µM (active) | inactive | 17.4 µM (active) | 38.9 µM (active) | 1.55 µM (active)
37 | CCOP(=O)(Sc1ccccc1)Sc1ccccc1 | inactive | inactive | inactive | – | inactive | inactive | inactive | inactive | inactive | inactive | –
